MCF10A rereplic: inducers of DNA re-replication in MCF 10A breast cells; MCF 10A DNA re-replication, Hoechst nuclear intensity, 48 h; Potency, µM (titrated, usually from 46.1 µM), without a hit: at the highest dose activity, positive = re-replication, most hits filed as activators; 2.9% of 350,000 active; note: potency is the fitted concentration of half-maximal effect; % of control where 0% means no effect; nearly all actives have a fitted effect of over 50% in size
DT40 TDP1 CPT: growth inhibition of DT40 Tdp1-/-;hTDP1 cells with camptothecin (screen for TDP1 inhibitors); chicken DT40 Tdp1-/-;hTDP1 cells + 20 nM CPT, ATP luminescence, 48 h; Potency, µM (titrated, usually from 46.2 µM), for inactives: at the top dose activity change, negative = growth inhibition, most hits filed as inhibitors; 12% of 420,000 active; AID 686979; note: potency is the fitted concentration of half-maximal effect; % is set by controls: 0 for no effect and ±100 for the full control effect; nearly all actives have a fitted effect of over 55% in size
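Chicken DT40 Tdp1-/- cells complemented with human TDP1, 400 cells/well, exposed to compounds plus 20 nM camptothecin for at least 48 h at 37 C; viability read as ATP content by CellTiter-Glo luminescence.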
BCR signal inh: blocks chronic active B-cell receptor signaling. ABC-DLBCL IkBa-CBG/CBR reporter, luminescence ratio, 4 h. 0.05% of 340,000 active. Potency, µM (top dose mostly 46.1 µM), for inactives: at the top dose activity change, negative = inhibition, hits mostly inhibitors; active = well fitted inhibition curve with a large enough effect in the signal ratio, with a control signal flat, not every such curve was filed as active; inconclusive = small, poorly fitted or top-dose-only effect, or effect the other way, or a change in a side signal; the % refers to the signal ratio;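 note: potency is the fitted concentration of half-maximal effect; plate controls were basal doxycycline-induced cells for no effect and cells given 10 µM MG132 for full effect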
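Cell line TMD8 (human ABC DLBCL), stably expressing tet-inducible CBG68-IkBa fusion and CBR; IMDM/0.5% FBS; cpd up to 46 uM; dox induction, 4 h, 37C/5% CO2; dual luminescence; green/red ratio; MG132 control.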
IL1B secr inh: inflammasome signaling inhibition, IL-1 beta readout | activity change, % at 57.5 µM | THP-1 LPS/ATP IL-1B secretion, AlphaLISA, 16 h; hits give low values | 4.7% of 360,000 active; in the data active = activity change below about -50%; inconclusive = mostly about -30% to -49%; note: % is set by controls: 0 for no effect and ±100 for the full control effect
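Secreted IL-1B measured by AlphaLISA bead assay after 16 h compound exposure of THP-1 cells; compounds (final up to 57.5 uM) added 1 h before LPS (250 ng/mL) and ATP (1.25 mM) stimulation; lower signal means less secretion.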
SW480 rerep: induces DNA re-replication in SW480 colon adenocarcinoma cells. SW480 DNA re-replication, Hoechst DNA content imaging, 48 h. Potency, µM (series often up to 46.1 µM), inactives show top-dose re-replication activation, actives largely listed as activators. 1.8% of 340,000 active. AID 624297; note: potency is the fitted concentration of half-maximal effect; % of control where 0% means no effect; nearly all actives have a fitted effect of over 55% in size
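Image-based read-out: total Hoechst fluorescence of nuclei (405 nm excitation, 500-530 nm emission), with hits raising the fraction of high-intensity nuclei. SW480 colon cells incubated 48 hr with compounds at 37 C.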
TDP1 cell noCPT: qHTS for Inhibitors of human tyrosyl-DNA phosphodiesterase 1 (TDP1): qHTS in cells in absence of CPT; DT40 Tdp1-/- hTDP1 cells, no CPT, ATP luminescence, 48 h; Potency, µM (doses to about 46.2 µM), for the others: top-dose activity change, negative = growth inhibition, hits mostly inhibitors; AID 686978, 2013; 15% of 420,000 active; note: potency is the fitted concentration of half-maximal effect; % is set by controls: 0 for no effect and ±100 for the full control effect; nearly all actives have a fitted effect of over 55% in size
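Seeded 400 DT40-hTDP1 cells/well (vehicle DMSO, no 20 nM CPT); pinned compounds; ≥48 hr at 37 °C; CellTiter-Glo luminescence as viability measure.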
An asterisk follows results filed as active; ? = inconclusive; / = not tested or not shown; ! = a repeat was not active; [ ] = remark or other dose. Shown are actives, neighbours in structure and some others; about 19% of the full set was active somewhere. Unless noted, calls come from the whole dose curve; as a rule, active = well fitted curve in the direction sought with a large enough effect; inconclusive = small, poorly fitted or top-dose-only effect, or another doubt; inactive = no such curve, though single readings can be large; an effect the other way counts as inactive or inconclusive.

SMILES	MCF10A rereplic	DT40 TDP1 CPT	BCR signal inh	IL1B secr inh	SW480 rerep	TDP1 cell noCPT
O=C(Nc1ccc(-c2nc3cccnc3s2)cc1)C1CCCO1 (centres undefined)	?	23µM*	?	11	?	21µM*
CC(NC(=O)c1ccc2c(c1)sc1nc(-c3ccccc3)cn12)C12CC3CC(CC(C3)C1)C2 (centres undefined)	/	-17%	/	/	/	-17%
O=[N+]([O-])c1cccc(S(=O)(=O)NCC2CC3CCC2C3)c1 (centres undefined)	-2%	16%	7%	17	-1%	?
NC(=O)c1ccccc1N/C=C/C(=O)c1ccco1	-2%	-27%	?	-2	-2%[9.22 µM]	-1%
CCSc1nc(=S)cc(C)[nH]1	3%	?	?	13	-4%	21µM*
CCOC(=O)c1c(NC(=O)c2ccc(S(=O)(=O)N(C)C)cc2)sc2c1CCN(C)C2	/	23µM*	1%	/	/	16µM*
O=C(Cc1cccs1)Nc1nnc(-c2ccccc2)s1	0.65µM*	0%	-1%	2	-19%	8%
CC12CCC(C(=O)N(Cc3ccccc3)Cc3ccccc3)(OC1=O)C2(C)C (centres undefined)	26%	18µM*	?	-2	4%	?
COc1ccc(CN2CCNC(=O)C2CC(=O)N(C)C2CCOCC2)c(F)c1 (centres undefined)	0%	-4%	-2%	0	-6%	-1%
C=CCNc1oc(-c2cccc(F)c2)nc1C#N	-55%	/	?	/	-1%	/
COc1ccc(Nc2nc(N)nc(C(F)(F)F)n2)c(OC)c1	12%	-18%	?	-6	5%	-2%
COc1ccc(Cl)c2c1[nH]c1nc(SCc3cccnc3)nnc12	-2%	1%	6%	23	3%	-11%
c1ccc(Nc2c(-c3ccco3)nc3ccccn23)cc1	1%	?	?	?	1%	23µM*
CCCCCCCCCCCCCCCC(=O)OC[C@H](O)[C@H]1OC[C@@H](O)[C@@H]1O	2%	/	/	/	-1%	/
O=C(Nc1nc2ccccc2s1)C1c2ccccc2Oc2ccccc21	?	5.8µM*	?	-5	?	16µM*
CCOC(=O)C1=CCN(S(=O)(=O)c2ccc(C)cc2)C1c1cccc(Cl)c1 (centres undefined)	/	?	/	-30	/	23µM*
CC(=O)N1CCc2c(sc3c2c(=O)n(Cc2ccccc2)c(=O)n3Cc2ccccc2F)C1	/	21µM*	/	/	/	21µM*
CC1CC(C)CN(C(=O)C2CCN(S(=O)(=O)c3cccc4cccnc34)CC2)C1 (centres undefined)	0%	-13%	0%	1	2%	-19%
Oc1ccc(Cl)c2cccnc12	?	1.8µM*	/	-30	21µM*	1.8µM*
COc1ccc(CNC(=O)Cn2ccc3cc(S(=O)(=O)N4CCCC4)ccc32)c(OC)c1	/	-29%	/	/	/	?
[O-]C(=C(C(=S)Nc1cccc2ccccc12)[n+]1ccccc1)c1ccc2c(c1)OCCO2	23%	-15%	/	16	15%	?
CCOC(=O)C1=CCN(S(=O)(=O)c2ccc(F)cc2)C1c1ccc(Br)cc1 (centres undefined)	/	?	/	-28	/	?
Cc1ccc(OCC(=O)OC(C)CN2CCCCC2)cc1 (centres undefined)	1µM*	-6%	7%	0	-100%	1%
COc1cccc(NS(=O)(=O)c2ccc3[nH]cc(C(=O)NC(C)c4ccccc4)c(=O)c3c2)c1 (centres undefined)	/	?	/	/	/	-24%
Cc1c(NC(=O)[C@@H](NC(=O)c2ccc(Cl)c([N+](=O)[O-])c2)C(C)C)c(=O)n(-c2ccccc2)n1C	10%	3%	4%	-94*	-1%	?
SMILES	MCF10A rereplic	DT40 TDP1 CPT	BCR signal inh	IL1B secr inh	SW480 rerep	TDP1 cell noCPT
CCOC(=O)N1CCc2c(sc3c2c(=O)n(Cc2ccccc2)c(=O)n3Cc2ccccc2F)C1	2%	?	5%	25	-9%	?
CCOc1ccc(NC(=O)CN(C)C(=O)c2cc(-c3cccs3)nn2-c2ccccc2)cc1OCC	-1%	?	?	0	3%	?
CCCNC(=O)C1(C)CCN(C(=O)c2ccc3snnc3c2)C1 (centres undefined)	/	-16%	/	53	/	-6%
CCOc1ccccc1CN1CCNC(=O)C1CC(=O)NCc1nc(C)cs1 (centres undefined)	-4%	-15%	1%	8	-5%	-8%
CCc1noc(C)c1C(=O)NCCN1C(=O)S/C(=C\c2ccccc2F)C1=O	/	18µM*	/	6	/	18µM*
CC(=O)C1CCC2C3CCC4=CC(=O)CCC4(C)C3(F)C(O)CC12C (centres undefined)	17%	23µM*	/	-13	-9%	23µM*
COc1ccc(-c2noc(CSc3nnc(-c4ccccc4)n3C)n2)cc1	2%	23µM*!	8%	-2	-2%	15µM*!
CN(Cc1cn(Cc2ccc(Cl)cc2)nn1)C1CN(Cc2cn(Cc3ccc(Cl)cc3)nn2)S(=O)(=O)C1 (centres undefined)	/	18µM*	/	?	/	13µM*
Cn1nc(C(C)(C)C)cc1C(=O)N1CCCC(C)(C(=O)NS(=O)(=O)C2CC2)C1 (centres undefined)	/	6.5µM*	/	17	/	6.5µM*
COc1cc(CN(C)C)cc(C=O)c1O	?	3%	9%	-15	2%	-11%
COc1ccc(/C(N)=N/OC(=O)c2cccc([N+](=O)[O-])c2)cc1OC	-3%	-26%	7%	-23	-8%	-29%
Fc1ccc(CNCCC(Cc2ccccc2)c2ccco2)cc1 (centres undefined)	1%	-27%	?	-80*	3%	?
CN1C(C(=O)NCc2cccc(Br)c2)CC2Cn3c(nc4cc5ccccc5cc43)C21 (centres undefined)	-6%	?	-3%	-3	23%	21µM*
O=c1nc(N2CCCC2)nc(N2CCCC2)[nH]1	-8%	1%	2%	-12	-1%	0%
O=C(NCc1ccccc1)c1cc(C2CCCCN2C(=O)c2ccc(Cl)cc2)on1 (centres undefined)	/	?	/	-6	/	?
Cc1ccccc1N1CC(c2nc3ccccc3n2Cc2ccc(Br)cc2)CC1=O (centres undefined)	/	?	/	/	/	16µM*

Source: PubChem BioAssay
